Source: PubChem BioAssay AID434958 (Southern Research Specialized Biocontainment Screening …, 2010)
Out of some 1,200 compounds screened, about 400 (33%) were called active. Not all results are given here. Potency and affinity values are given separately. Unmarked numbers belong to inactive results. The rule behind the calls is not given here.

Test: mammalian cell cytotoxicity, dose response, cytotoxicity control (AID 434958);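 note: cells exposed to compound for 72 hours before readout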
Settings: cytotoxicity counter-screen; series mostly up to 40 µM; viability: at the top concentration

| SMILES | viability |
| --- | --- |
| Cc1cc(C)c(C)c(S(=O)(=O)N2C(=S)NC(=O)C2C(C)C)c1C (stereo unspecified) | 89.1% |
| O=C(c1cc2c(s1)CCCC2)n1cccn1 | 101% |
| O=C(CSc1nnc(SCc2ccc(Cl)cc2)s1)c1ccc2c(c1)OCO2 | 93.7% |
| O=C(N/N=C\c1cn[nH]c1-c1ccc(Cl)cc1)c1cccs1 | 95.4% |
| C=CCSc1nc2c(c(-c3ccsc3)c1C#N)CN(C)CC2 | 92.9% |
| O=C(NN1C(=O)C2C(C1=O)C1C=CC2C12CC2)c1ccncc1 (stereo unspecified) | 106% |
| O=c1[nH]c(CN(CCO)CCO)nc2c1C1(CCCCC1)Cc1ccccc1-2 | 94.6% |
| CN(/N=C/c1ccncc1)c1cnc2ccccc2n1 | 87% |
| c1ccc(-c2n[nH]c3c2CCC3)cc1 | 97.4% |
| CSc1ncnc2c1ccn2CC(=O)Nc1ccc(C)c(C)c1 | 109% |
| CCCOc1ccccc1NC(=O)/C=C/C(N)=O | 104% |
| CC(=O)OCC(=O)Nc1ccc(C(C)=O)cc1 | 97.7% |
| CC(C)(C)[C@@H]1C=C(C(=O)Nc2ccccc2)O[C@H](OCc2ccc(CO)cc2)C1 | 84.5% |
| Cc1cccnc1NC(=S)NC(=O)c1cncc(Br)c1 | 97.7% |
| COc1ccc(CNC(=O)C2CCN(S(=O)(=O)c3c(C)noc3/C=C/N(C)C)CC2)cc1 | 99.2% |
| CC(C)(C)C1CCC(OCC(O)CN2CCN(c3ccccn3)CC2)CC1 (stereo unspecified) | 92.3% |
| COc1ccc(-c2csc(-c3cccs3)n2)c(OC)c1 | 91% |
| CCC(=O)Oc1oc(-c2ccccc2)nc1C=Nc1ccc(C)cc1 | 85.8% |
| CCn1cc(C(=O)O)c(=O)c2cc(F)c(N3CCN(C(=S)NC(=O)c4ccccc4C)CC3)cc21 | 96.7% |
| COC(=O)c1cc(OC)c(OC)cc1NC(=S)N1CCN(C)CC1 | 97.6% |
| Cc1nnc(SCC2=C(C(=O)O)N3C(=O)C(NC(=O)COc4ccc(F)cc4)C3SC2)s1 (stereo unspecified) | 109% |
| CC1CN(C(=S)NC(=O)c2cccc([N+](=O)[O-])c2)CC(C)O1 (stereo unspecified) | 97.2% |
| COc1cc(C(=S)N2CCOCC2)ccc1OC(=O)c1ccc([N+](=O)[O-])cc1[N+](=O)[O-] | 84.7% |

| SMILES | viability |
| --- | --- |
| COc1ccc(C(=O)Nc2cccc3c2CCCC3)c(OC)c1 | 89.2% |
| O=C(Oc1c(-c2ccccc2)c(=O)n2c3c(cccc13)CC2)c1cccc([N+](=O)[O-])c1 | 99% |
| CN(C)c1ccc(/C=N/NC(N)=S)cc1[N+](=O)[O-] | 101% |
| O=C(CCCCCN1C(=O)c2cccc([N+](=O)[O-])c2C1=O)Nc1ccccc1F | 105% |
| CC(=O)NC(=S)Nc1ccc(NC(=O)c2cccs2)cc1 | 107% |
| CCN=c1scc(-c2ccccc2)n1/N=C/c1ccccn1 | 89.3% |
| CC1CCc2nc(NC(=O)C3COc4ccccc4O3)sc2C1 (stereo unspecified) | 84.2% |
| COc1ccc(CCNCc2csc3nc4ccccc4n23)cc1OC | 90% |
| Cc1cc(C)cc(NC(=S)NN)c1 | 80.8% |
| CSc1ccc(/C=C/C(=O)NC23CC4CC(CC(C4)C2)C3)cc1 | 85.6% |
| c1ccc(-c2cc3ccccc3[nH]2)cc1 | 99.8% |
| C/C(=N\NC(=O)c1cc2c(s1)CCC(C)C2)c1ccc[nH]1 (stereo unspecified) | 93.7% |
| Cc1cccc2c(C(=O)n3cccn3)cc(-c3ccccc3Cl)nc12 | 104% |
| O=C(Oc1c(-c2ccccc2)c(=O)n2c3c(cccc13)CC2)c1ccc(F)cc1 | 104% |
| COc1ccccc1-c1cc(C(=O)Nc2c(C)n(C)n(-c3ccccc3)c2=O)no1 | 100% |
| COc1ccc(OC)c(-c2cc(C(=O)Nc3c(C)n(C)n(-c4ccccc4)c3=O)no2)c1 | 84.8% |
| O=C(CCSc1ccc(Cl)c(Cl)c1)NC12CC3CC(CC(C3)C1)C2 | 85.1% |
| COc1ccnc(CS(=O)c2nc3cc(OC(F)F)ccc3[nH]2)c1OC (stereo unspecified) | 99.2% |
| O=C(CSc1ccc([N+](=O)[O-])cn1)Nc1ccc(N2CCOCC2)cc1 | 101% |
| O=C(Nc1ccccc1N1CCCC1)c1ccc2c(c1)OCO2 | 91% |
| CC(C(=O)Nc1cc([N+](=O)[O-])ccc1Cl)N1CCN(c2ccccc2O)CC1 (stereo unspecified) | 83.3% |
| O=C(Nc1ccc(N2CCCCC2)cc1)c1cc([N+](=O)[O-])cc([N+](=O)[O-])c1 | 83.6% |
| CCOC(=O)COc1ccc2nsnc2c1 | 105% |

| SMILES | viability |
| --- | --- |
| CN(C)c1ccc(N=Nc2cccc3ccoc23)cc1 | 89.5% |
| N#C/C(C(=O)NCc1ccco1)=C1/SC=C(c2ccccc2)N1c1ccccc1 | 92% |
| CCOc1ccc(-c2nc(-c3ccccc3C)no2)cc1 | 96.4% |
| COc1cc(NC(=S)NC(=O)c2ccco2)ccc1NC(=O)C(C)C | 96.5% |
| Cc1n[nH]c(C)c1CCCOc1ccccc1 | 98.6% |
| COc1cc(NC(=O)c2ccccc2)c(OC)cc1NC(=O)CN1CCOCC1 | 112% |
| COc1ccc(C(=O)CN(C(=O)c2ccc(Cl)cc2)N2C(=O)c3ccccc3C2=O)cc1 | 98.5% |
| COc1cc(NC(=O)c2ccccc2Cl)ccc1NC(=O)c1ccco1 | 91.6% |
| O=C(CN1CCN(S(=O)(=O)c2ccc(F)cc2)CC1)Nc1ccc2c(c1)OCCO2 | 97.2% |
| O=c1[nH]c(CSc2nnc3ccccn23)nc2ccccc12 | 104% |
| O=C(CCN1C(=O)/C(=C/c2ccccc2F)SC1=S)Nc1ccccn1 | 103% |
| Cc1ccc(C(=O)NN2C(=O)/C(=C/c3cccn3C)SC2=S)cc1 | 97.2% |
| CN(c1ccc(OCC(=O)Nc2ccc3[nH]c(=O)[nH]c3c2)cc1)S(=O)(=O)c1ccc(Cl)cc1 | 106% |
| CCN1C(=O)C(O)(CC(=O)c2ccc(-n3cccc3)cc2)c2ccccc21 (stereo unspecified) | 95.4% |
| NC(=O)Nc1ccc(C(=O)OCC(=O)Nc2ccc(Cl)cn2)cc1 | 103% |
| O=C(Cn1ncc2c3ccccc3n(Cc3ccccc3F)c2c1=O)NCCCN1CCCC1=O | 84.4% |
| CSc1nc(-c2ccc(Cl)cc2)nn1S(=O)(=O)c1ccccc1 | 89.6% |
| Cc1cccc(N2CCN(CC3CCCCC3)CC2)c1C | 102% |
| CCOC(=O)Cc1nc2ccccc2[nH]1 | 107% |
| COc1ccc(CNC(=O)c2sc3nc4c(c(C(F)(F)F)c3c2N)CCC4)cc1 | 94.8% |
| CCOC(=O)c1[nH]c2ccccc2c1NC(=O)Nc1ccc(OC)cc1 | 97.4% |
| O=C(O)CSc1ncnc2c1sc1nc(-c3ccccc3)c3c(c12)CCC3 | 91.9% |
| CC(C)(C)c1ccc(C(=O)Oc2ccc3c(c2)OCC3=O)cc1 | 86.2% |

| SMILES | viability |
| --- | --- |
| CS/C(N)=N/N=C/c1cc(Br)cc(Br)c1O | 96.2% |
| CCOC(=O)N1CCN(C(=O)CSc2nnc(-c3ccccc3OC)o2)CC1 | 96.8% |
| NNC(=O)c1cccc(O)c1 | 103% |
| O=C(N/N=C/c1cccc(NC(=O)c2ccc(Cl)cc2)c1)c1cccc(O)c1 | 88.1% |
| Cc1cc(C2C(=O)c3ccccc3C2=O)c(C)c(C)c1C | 90.2% |
| CCCCNC(=O)/C(=C/c1ccccc1)NC(C)=O | 106% |
| CCOC(=O)c1ccc(-c2ccc(C=O)o2)cc1 | 99.5% |
| COc1ccc([C@H]2CC(=O)C=C(/C=C/c3ccccc3)C2)cc1OC | 82% |
| NS(=O)(=O)c1cccnc1Nc1c(Cl)cccc1Cl | 103% |
| COCCSc1nc2sc3c(c2c(=O)n1-c1ccccc1)CCN(C)C3 | 98.3% |
| CCOC(=O)C1CCCN(c2ccc(NC(=O)c3snc4c(=O)[nH]cnc34)cc2)C1 (stereo unspecified) | 103% |
| O=C(COC(=O)c1ccc([N+](=O)[O-])s1)NCc1ccccc1 | 97.2% |
| Cc1ccsc1C(=O)NNC(=O)c1csc(N2CCOCC2)n1 | 102% |
| COC(=O)c1ccc(/C=N/NC(=O)c2cccc(F)c2)cc1 | 94.4% |
| COc1ccc2ccccc2c1/C=N/NC(=O)c1cccc(Br)c1 | 82.7% |
| COc1ccc(/C=C/C(=O)N(C(C)C)C(C)C)cc1Br | 97% |
| COc1cc(/C=C/C(=O)NC(C)(C)C)ccc1OCc1ccccc1 | 91.2% |
| CC1(C)CC(=O)c2cc(C(=O)NCc3ccco3)c(=O)n(-c3ccccc3)c2C1 | 96.6% |
| CCC1(c2ccc(Cl)cc2)NC(=S)N(c2ccc(C)cc2)N1 (stereo unspecified) | 95.2% |
| CC(=O)NC(=S)Nc1ccc(NC(=O)c2cccnc2Cl)cc1 | 95.4% |
| CCCCN=C1CC(C)(C)CC(=O)/C1=C(/O)CCC | 101% |
| CCOC(=O)c1c(C)[nH]c(C(=O)COC(=O)CCC2CCCC2)c1C | 105% |
| CCOc1ccc2nc(SC3CC(=O)N(c4cccc(OC)c4)C3=O)sc2c1 (stereo unspecified) | 100% |

| SMILES | viability |
| --- | --- |
| CCc1cc2c(=O)oc(-c3ccccc3F)nc2s1 | 104% |
| CCCCN1C(=O)c2ccc(C(=O)Nc3cccc(C)c3C)cc2C1=O | 98.7% |
| CCOC(=O)c1nc(N2CCN(C(=O)OCC)CC2)c2c3c(sc2n1)CCCC3 | 86.8% |
| CC(=O)Nc1ccc(C(=O)N(C2=NC(C)CS2)c2ccc(Cl)cc2)cc1 (stereo unspecified) | 84.4% |
| COc1ccc(C2C(C#N)=C(SCC(=O)Nc3ccc(C)cc3)NC3=C2C(=O)CC(C)(C)C3)cc1 (stereo unspecified) | 84.9% |
| CCCCNC(=O)c1onc(CSc2ccccc2CC)c1C(=O)O | 99.5% |
| CCCC(=O)Nc1ccc(NC(=S)NC(=O)c2cccs2)cc1 | 96.4% |
| CCCC(=O)N1CCN(c2ccc(NC(=S)NC(=O)CC)cc2)CC1 | 83.8% |
| Cc1ccc(C(=O)OCCN2CCN(c3ncc(C(F)(F)F)cc3Cl)CC2)cc1 | 89.8% |
| N#Cc1c(-c2cccs2)cc(-c2ccccn2)nc1N | 87.3% |
| Cc1cc(C)c2c(N)c(S(=O)c3ccc(C(C)(C)C)cc3)sc2n1 (stereo unspecified) | 102% |
| CC(=O)c1ccc(OCCCC(=O)OCC(=O)N2CCN(c3ccccc3)CC2)cc1 | 100% |
| Cc1nnc(SCc2cccc(Cl)c2)n(N)c1=O | 95.2% |
| Cc1cccc(/C=N\NC(=O)c2csnn2)c1 | 99.9% |
| O=C(Cc1ccc(Cl)cc1Cl)Nc1ccc(OC(F)F)c(Cl)c1 | 104% |
| CCOC(=O)Cn1c(C)cc(=O)c2cccc(C)c21 | 105% |
| O=C(Nc1ccccc1Br)c1cccc2ccccc12 | 91.8% |
| Cc1ccn2c(CNCCn3nc(C)cc3C)c(C(=O)N3CCCCCC3)nc2c1 | 98.5% |
| COc1ccc(C(=O)NC(=S)NC(C)(C)C)cc1Br | 82.4% |
